# Assay results reported in PubChem BioAssay (Tox21).
# Several values for one entry are separate records, joined by “and”; a condition that tells them apart may be missing. Equal entries are not always repeated. Records with an inconclusive call do not appear. Entries that show only a call come without a potency. Where a structure was tested more than once in an assay, its records may differ in their call. Activity calls are given as the source filed them. Calls follow the shape of the dose curve; as a rule, active = well fitted cell-killing curve with a large enough effect in the repeat runs; inconclusive = weak or mixed curves, or effect the other way; inactive = no such curve, though single readings can be large or run the other way.
# Test: qHTS assay for identifying genotoxic compounds that show differential cytotoxicity against isogenic chicken DT40 cell lines with known DNA damage response pathways - Rev3 mutant cell line (AID 743014); also: nearly all actives have a fitted effect of over 55% in size
# Conditions: chicken DT40 Rev3-/- viability, CellTiter-Glo, 40 h; series mostly up to 68.4 µM; activity, negative = cytotoxicity: at the top concentration
# Description: National Center for Advancing Translational Sciences [NCATS]
# NIH Chemical Genomics Center [NCGC]
# U.S. Environmental Protection Agency [EPA]
# National Institutes of Environmental Health Sciences [NIEHS]
# National Toxicology Program [NTP]
# U.S. Food and Drug Administration [FDA]
# DNA repair pathways play a critical role in cellular homeostasis by repairing DNA damage induced by endogenous processes and xenobiotics. Isogenic chicken DT40 cell lines deficient in different DNA repair pathways can be used to identify genotoxic compounds and aid in characterizing the nature of the DNA damage induced. Two DNA repair-deficient cell lines with disrupted genes, Rad54/Ku70 or Rev3, were used to screen the Tox21 10K compound library. Possible genotoxicity was based on the presence of a significant increase in cytotoxicity in one or more of the DNA repair-deficient cell lines compared to that observed in the parental DNA repair-proficient cell line. CellTiter Glo viability assay (Promega, Madison, WI) was used to measure cell viability in these cells after compound treatment. This assay includes the data from the Rev3 mutant cell line.
# Tox21 Assay Protocol Summary:
# 300 DT40 mutant cells in 5 uL/well were dispensed into white, solid-bottom 1536-well plates using a Multidrop Combi (ThermoFisher Scientific, Waltham, MA) dispenser. After the assay plates were incubated at 37 C/5% CO2 for approximately 0.5 hour, 23 nL of compounds dissolved in DMSO, positive controls or DMSO only was transferred into the assay plate by a pintool work station (Kalypsys, San Diego, CA). The assay plates were incubated at 37 C/5% CO2 for 40 hours. After 5 uL per well of CellTiter-Glo reagent was added into each well of the assay plates, the plates were incubated for 30 min at room temperature and the luminescence intensity of the plates was measured using a ViewLux (PerkinElmer, Shelton, CT) plate reader.
# Potency is read from the fitted curve at half-maximal effect.
Structure (SMILES),Potency,"activity, negative = cytotoxicity"
Oc1ccc(O)cc1,18.8 µM (active) and 24.2 µM (active) and 48.6 µM (active),–
CC(C)CC(C)(O)C#CC(C)(O)CC(C)C (stereo not given),54.5 µM (active),–
CCCCC(CC)COP(=O)(OCC(CC)CCCC)OCC(CC)CCCC (stereo not given),–,-0.791% [at 95 µM] (inactive)
CC(=O)c1ccccn1,inactive,–
c1ccc2sc(SSN3CCOCC3)nc2c1,9.67 µM (active) and 2.73 µM (active),–
O=C(O)c1ccccc1Nc1cccc(C(F)(F)F)c1,48.6 µM (active),–
CCCC(=O)O,inactive,–
C[Si](C)(C)O[Si](C)(C)C,inactive,–
CCCCOCCOCCOCCO,inactive,–
COc1cc([C@@H]2c3cc4c(cc3[C@H](O)[C@H]3COC(=O)[C@H]23)OCO4)cc(OC)c1OC,29.8 nM (active) and 19.3 nM (active),–
Nc1ncn([C@@H]2O[C@H](CO)[C@@H](O)[C@H]2O)c(=O)n1,1.88 µM (active) and 1.22 µM (active),–
CCCCNS(=O)(=O)c1ccccc1,inactive,–
CCCCCCCCCC(=O)OC,inactive,–
O=C(c1ccccc1)c1ccc(O)cc1O,–,-13.4% (inactive)
Nc1ccc(Cl)cc1Cl,–,-17% (inactive)
OC[C@H]1O[C@@H]2O[C@H]3[C@H](O)[C@@H](O)[C@@H](O[C@H]4[C@H](O)[C@@H](O)[C@@H](O[C@H]5[C@H](O)[C@@H](O)[C@@H](O[C@H]6[C@H](O)[C@@H](O)[C@@H](O[C@H]7[C@H](O)[C@@H](O)[C@@H](O[C@H]8[C@H](O)[C@@H](O)[C@@H](O[C@H]1[C@H](O)[C@H]2O)O[C@@H]8CO)O[C@@H]7CO)O[C@@H]6CO)O[C@@H]5CO)O[C@@H]4CO)O[C@@H]3CO,inactive,–
Cc1cccc(C(=O)O)c1,inactive,–
COc1c(Cl)c(Cl)c(Cl)c(Cl)c1Cl,inactive,–
S=C(NC1CCCCC1)NC1CCCCC1,inactive and 61.1 µM (active),–
CCC(C)c1ccccc1O (stereo not given),inactive,–

Structure (SMILES),Potency,"activity, negative = cytotoxicity"
COC(=O)CCC(=O)OC,–,3.66% [at 95 µM] (inactive)
C[C@]12CC[C@H]3[C@@H](CCC4=CC(=O)CC[C@@]43C)[C@@H]1CC[C@@H]2C(=O)CO,9.69 µM (active),–
CC(CCC(=O)O)(c1ccc(O)cc1)c1ccc(O)cc1,inactive,–
c1ccncc1,inactive,–
OC1CCCCCCCCCCC1,inactive,–
CC(C)(C)NC(=O)[C@H]1CC[C@H]2[C@@H]3CC[C@H]4NC(=O)C=C[C@]4(C)[C@H]3CC[C@]12C,inactive and 60.4 µM (active) and 27.3 µM (active),–
Nc1ccc(Nc2ccccc2)cc1,67.8 µM (active) and 54.5 µM (active) and 34.4 µM (active),–
COc1cccc2c1C(=O)c1c(O)c3c(c(O)c1C2=O)C[C@@](O)(C(=O)CO)C[C@@H]3O[C@H]1C[C@H](N)[C@H](O)[C@H](C)O1,inactive and 84.1 nM (active) and 9.7 nM (active),–
CCC(C)OC(=O)c1ccc(O)cc1 (stereo not given),–,-28.8% (inactive)
O=C1c2cccc(O)c2C(=O)c2c(O)cccc21,inactive,–
O=C1OC2(c3cc(Br)c(O)c(Br)c3Oc3c2cc(Br)c(O)c3Br)c2c(Cl)c(Cl)c(Cl)c(Cl)c21,inactive,–
Cc1cc2nc3c(=O)[nH]c(=O)nc-3n(C[C@H](O)[C@H](O)[C@H](O)CO)c2cc1C,inactive,–
c1ccc2c(c1)Oc1ccccc1S2,–,-11.1% (inactive)
Nc1ccccc1N,31.4 µM (active) and 10.3 µM (active),–
O=CCCCC=O,2.17 µM (active),–
CC1=CCC(C(C)(C)O)CC1 (stereo not given),inactive,–
Nc1ccc(S(=O)(=O)Nc2cnc3ccccc3n2)cc1,inactive,–
O=C=Nc1ccc(Cc2ccc(N=C=O)cc2)cc1,10.7 µM (active) and inactive,–
Cc1[nH]c(=O)c(C#N)cc1-c1ccncc1,inactive,–
O=S(=O)(O)c1ccc(O)cc1,inactive,–
